Reference: PubChem BioAssay AID651965 (National Center for Advancing Translational Sciences (NCATS), 2013)
Hit rate of the full screen: of about 340,000 compounds, about 6,400 (1.9%) were called active. Inconclusive results (about 4%) are left out. Calls come from the whole dose curve; as a rule, active = well fitted falling curve with a large enough effect; inconclusive = small, poorly fitted or top-dose-only effect; inactive = no such curve, though single readings can be large or run the other way. The entries come from a sample that favours actives as a whole. A call without a number means that no potency is given here.

biological target: ATP-dependent Clp protease proteolytic subunit (Bacillus subtilis (strain 168)) (UniProt P80244); test: qHTS Assay for Activators of ClpP; note: the source files actives as falling curves though it sought activators and does not explain the sign; nearly all actives have a fitted effect of over 65% in size; settings: purified B. subtilis ClpP, FRET peptide cleavage, 20 min; series mostly up to 57.5 µM
In short: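 Purified B. subtilis ClpP, 10 microg/mL final in Tris/HCl pH8 with KCl, BSA, glycerol and Tween-20, cleaved an Abz/nitrotyrosine-quenched decapeptide. Fluorescence (ex 320, em 430) was read at 0 and 20 min at room temperature. Delta was normalized to 5.8 microM ADEP and DMSO/no-enzyme controls.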
Potency is the fitted concentration of half-maximal effect.

Sequence of ATP-dependent Clp protease proteolytic subunit (Bacillus subtilis (strain 168)) (P80244 whole entry, looked up): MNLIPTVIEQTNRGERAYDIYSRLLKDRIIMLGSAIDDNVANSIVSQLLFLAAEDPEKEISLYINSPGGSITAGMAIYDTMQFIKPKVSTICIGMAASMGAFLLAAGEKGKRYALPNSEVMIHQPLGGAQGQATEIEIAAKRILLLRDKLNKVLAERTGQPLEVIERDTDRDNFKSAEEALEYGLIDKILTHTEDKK

SMILES	Potency
O=C1CC(c2ccccc2)CC2=C1C(c1ccco1)n1nc(C(F)(F)F)nc1N2 (stereo not drawn)	inactive
COc1ccc(NC(=O)C2(C)Cc3c(-c4ccc(C(N)=O)cc4)ccnc3O2)cc1 (stereo not drawn)	inactive
O=C(c1cccs1)N1C[C@H](n2cc(C3CC3)nn2)[C@@H](O)C[C@@H]1c1ccccc1	inactive
CC1CCCN(C(=O)c2cc(-c3ccco3)nc3ccccc23)C1 (stereo not drawn)	inactive
CC(c1ccco1)N(C(=O)COc1ccccc1[N+](=O)[O-])c1ccccn1 (stereo not drawn)	15.8 µM (active)
CN1CCN(S(=O)(=O)c2ccc(N3CCN(c4ccccc4O)CC3)c([N+](=O)[O-])c2)CC1	inactive
COCCCNC(=S)N1CCN(c2nc(-c3cccc(OC)c3)cs2)CC1	inactive
O=C(NCCCO)/C(=C\C=C\c1ccccc1)NC(=O)c1ccccc1Cl	28.2 µM (active)
O=C(NCc1ccccn1)c1cnc2sccn2c1=O	28.2 µM (active)
CC(C)NC(=O)c1nn(-c2ccccc2F)nc1CO	inactive
O=C1c2cccc3cccc(c23)N1CN1CCN(c2ccccn2)CC1	inactive
COC(=O)c1cc(OC)c(OC)cc1NC(=O)C1CCCO1 (stereo not drawn)	20 µM (active)
CCOC(=O)c1c(N)nn(C(=O)c2ccccc2)c1-c1ccccc1	inactive
Cc1ccc(C(=O)/C=C/c2c(C)nn(-c3ccccc3)c2Cl)cc1	6.31 µM (active)
Cc1ccc(S(=O)(=O)N2CCN(c3ccccc3)CC2)cc1C	17.8 µM (active)
O=C(Oc1cccnc1)c1cc2ccccc2oc1=O	28.2 µM (active)
CC(CN1CCOCC1)OC(=O)c1ccc(Cl)cc1Cl (stereo not drawn)	inactive
CCOC(=O)[C@]12CCC=C1N(CCC1=CCCCC1)C(=O)[C@H](CC(=O)NCc1ccc(C)o1)C2	inactive
Cc1nc2c(C(=O)NCc3ccc4c(c3)OCO4)c[nH]n2c(=O)c1Cc1ccccc1F	31.6 µM (active)
CN(CC(=O)O)C(=O)c1ccccc1	inactive
Cc1ccc(-c2cnc(NCc3ccc(C(C)C)cc3)n2C)cc1	28.2 µM (active)
OCC(O)C(O)C(O)C(O)C=Nc1ccc(/C=C/c2ccnc3ccccc23)cc1 (stereo not drawn)	inactive
Cc1nc2ccc(NC(=O)N3CCC(c4ccccc4)C3)cc2nc1C (stereo not drawn)	10 µM (active)
COC(=O)Cc1c(C)c2ccc(OCC(=O)NCc3ccc4c(c3)OCO4)cc2oc1=O	31.6 µM (active)
COc1ccc(C2Nc3ccc(NC(=O)COC(C)=O)cc3C(=O)N2Cc2ccccc2)cc1COc1ccc(NC(C)=O)cc1 (stereo not drawn)	inactive
CN(CCO)C(=O)c1nc[nH]c1C(=O)N(C)Cc1ccccc1	inactive

SMILES	Potency
COc1ccc(/C=N/NC(=O)CNC(=O)c2ccc(S(=O)(=O)N3CCCC3)cc2)c(OC)c1	inactive
O=C(Nc1cccc(-c2nc3ncccc3o2)c1)c1ccco1	inactive
COc1cccc(-c2ccc(C#N)c(SCC(=O)NCCc3ccc(Cl)cc3)n2)c1	35.5 µM (active)
COc1cccc2[nH]c(C(=O)NCCc3ccccc3)cc12	inactive
COc1cccc(NC(=O)CN2CCN(c3nc(-c4cccc(OC)c4)cs3)CC2)c1	17.8 µM (active)
O=C(c1cc(C(=O)N2CCN(c3ccc(F)cc3)CC2)cc([N+](=O)[O-])c1)N1CCN(c2ccc(F)cc2)CC1	inactive
CC(C)N=C1CCCC1C(=S)SSC(=S)C1CCCC1=NC(C)C (stereo not drawn)	inactive
CN1C(=O)c2ccc(NC(=O)c3c(F)c(F)c(F)c(F)c3F)cc2C1=O	31.6 µM (active)
COc1ccc2c(c1)C(=O)Nc1cc(Cl)ccc1N2	28.2 µM (active)
Cc1cc([N+](=O)[O-])ccc1NC(=O)C1CCCO1 (stereo not drawn)	inactive
O=C(NCc1ccccc1Cl)c1csc([C@@H]2O[C@H](CO)[C@@H](O)[C@H]2O)n1	inactive
CCOC(=O)[C@]12CCCC=C1N(Cc1ccc3c(c1)OCO3)C(=O)[C@H](CC(=O)NCc1cccs1)C2	inactive
O=C(Cc1ccc(Cl)cc1)Nc1ccc2nn(-c3ccc(Cl)cc3)nc2c1	inactive
O=C(Nc1ccc2c(c1)OCCO2)C(C1CC1)N1CCC(Cc2ccccc2)CC1 (stereo not drawn)	inactive
CCCNC(=O)C1(C)CCCN(Cc2cccc(C(F)(F)F)c2)C1 (stereo not drawn)	inactive
COc1cc(NC(=O)c2cc(-c3ccc(F)cc3OC(C)C)n[nH]2)cc(OC)c1OC	inactive
CCOC(=O)N1CCN(C(c2ccnc3ccccc23)c2nnnn2-c2c(C)cccc2C)CC1 (stereo not drawn)	inactive
CCOC(=O)C(=Cc1ccccc1)C(=O)c1ccccc1	inactive
COc1ccc(S(=O)(=O)N2CCOCC2)cc1NC(=O)CC1CC2CCC1C2 (stereo not drawn)	inactive
CN1OC[C@@H]2CN(S(=O)(=O)c3cccc4ccccc34)[C@H](c3ccc(N4CCCCC4)cc3)C[C@@H]21	inactive
COc1ccccc1-c1sc2ccccc2c1-c1ccc(C(C)=O)cc1	28.2 µM (active)
CC(=O)Oc1ccc(Cn2c(C)c(C(=O)NCc3ccc(C#N)cc3)sc2=O)cc1	inactive
CCCCC(CCCC)c1ccc(C=Nc2ccc(/C=C/c3ccnc4ccccc34)cc2)cc1	inactive
CCCNC(=O)C1(C)CCCN(C(=O)c2cccc(OC(C)=O)c2C)C1 (stereo not drawn)	inactive
COC(=O)c1sccc1NC(=O)CCC1CCCC1	inactive
CN(C)c1ccc(/C=C2\C=Cc3ccccc32)cc1Br	inactive

SMILES	Potency
COc1cccc2c(C)c(C(=O)O)[nH]c12	25.1 µM (active)
CC(C)(C)c1ccc(S(=O)(=O)NC(=O)C2(C)CCN2C(=O)CC2CC2)cc1 (stereo not drawn)	inactive
Cc1ccc(C2C=C(c3ccc(Cl)cc3)Nc3nc(NC(=O)CCC(=O)O)nn32)cc1 (stereo not drawn)	6.31 µM (active)
CCCCCC(=O)N1CCN(S(=O)(=O)c2ccc3c(c2)OCCCO3)CC1	28.2 µM (active)
COc1c(C)cc(C(O)c2ncc(-c3cccc(C(F)(F)F)c3)[nH]2)cc1C (stereo not drawn)	inactive
CC(=O)c1ccc(-c2cnc3c(NC=O)cc(-c4cccc(NS(C)(=O)=O)c4)cn23)cc1	inactive
Cc1cc(NC(=O)CCN2CCN(Cc3ccccc3)CC2)ccc1Br	inactive
NC(=S)NN=Cc1ccc(OC(=O)COc2cc(Cl)c(Cl)cc2Cl)cn1	inactive
COC(=O)[C@]12CCCCC=C1N(CCC1=CCCCC1)C(=O)[C@H](CC(=O)NCC1CCCCC1)C2	inactive
O=C(COC(=O)CCCN1C(=O)c2cccc3cccc(c23)C1=O)NC1CCS(=O)(=O)C1 (stereo not drawn)	31.6 µM (active)
c1cc(-c2ccc3[nH]ccc3c2)n2ccnc2c1	inactive
O=C1C(Sc2cccc(F)c2)=C[C@@]2(O)CC[C@@H](O)[C@]1(Sc1cccc(F)c1)[C@H]2O	inactive
Cc1ccc(C2=N/C(=C\c3ccc(OS(=O)(=O)c4ccc(C)cc4)cc3)C(=O)O2)cc1	inactive
O=C(/C=C/c1ccc(Cl)cc1)Nc1ccc(Br)cn1	25.1 µM (active)
OCCC#Cc1ccc(N2C(c3ccsc3)=Cc3ccc(F)cc3C2c2c[nH]c3ccccc23)cc1 (stereo not drawn)	inactive
COc1cc(OC)c(/C=C/c2ccnc3ccccc23)c(OC)c1	inactive
O=C1NCC(Nc2ccccc2)C(=O)N1 (stereo not drawn)	12.6 µM (active)
CCOC(=O)N1CCN(CCC(=O)Nc2cc(OC)ccc2OC)CC1	inactive
Cc1ccc(-c2nc(=N)sn2Cc2ccccc2)cc1	inactive
CCc1ccc(-c2cc(C(=O)NCc3ccco3)c3ccccc3n2)s1	28.2 µM (active)
COCCn1c(=S)[nH]c2cc(C(=O)NCCc3ccc(OC)c(OC)c3)ccc2c1=O	inactive
COc1cccc(NC(=O)CN2CCN(CC(=O)Nc3ccccc3Cl)CC2)c1	inactive
CCc1ccc(OC2(C)CCN(CCOc3ccc(C)cc3)C2)cc1 (stereo not drawn)	inactive
Cc1nc(SCC(=O)NC2CCCCC2C)c(C#N)c(C)c1C (stereo not drawn)	inactive
CC(=O)c1ccc(S(=O)(=O)N2CCN(c3nc4c(C)c(C)ccc4cc3C#N)CC2)cc1	inactive
CCc1nnc(SCC(=O)Nc2cc(OC)ccc2OC)nc1CC	inactive

SMILES	Potency
COc1cccc(-c2ccc3c(c2)N(Cc2ccccc2OC)C(=O)C(C)S3)c1 (stereo not drawn)	inactive
Cc1ccc(-c2cnc(NC(=O)CCC(=O)N(C)Cc3ccccc3)n2C)cc1	inactive
OC(CBr)C[n+]1cccc2cc(Br)ccc21 (stereo not drawn)	inactive
Cc1cccc(NC(=O)CSc2nc(-c3ccco3)cc(C(F)(F)F)n2)c1C	inactive
Cc1ccc(-c2nc3c(Cl)cc(C(F)(F)F)cn3c2Cc2cccc(Cl)c2)cc1	inactive
CCOc1ccc(C(=O)NC2CCN(S(=O)(=O)CC)CC2)cc1	inactive
CCOC(=O)C(Cc1ccc(N)cc1)N1C(=O)c2ccccc2C1=O (stereo not drawn)	inactive
CCNC(=O)N1CCN(S(=O)(=O)c2ccc3c(c2)OCCCO3)CC1	inactive
CCOc1ccc(NC(=O)N(CC(C)C)CC(C)C)cc1	inactive
CC(C)(C)c1nc(NCC2CCCO2)c2nnn(Cc3ccccc3)c2n1 (stereo not drawn)	inactive
CCCc1ccc(S(=O)(=O)N2CCN(C(=O)c3cc(C)on3)CC2)cc1	inactive
O=C(NCc1cccnc1)c1cc(C2CCCN(C(=O)C3CCCCC3)C2)on1 (stereo not drawn)	inactive
COC(=O)c1ccc2nc(-c3cccc(Br)c3)c(Cc3ccccc3C(F)(F)F)n2c1	inactive
Cc1cc(C)n2c(Nc3c(C)cccc3C)c(CCc3ccccc3)nc2n1	inactive
CCCCc1ccc(S(=O)(=O)NC(=O)C2(C)CCN2C(=O)c2ccccc2)cc1 (stereo not drawn)	inactive
S=c1[nH]c(=S)c2n[nH]nc2[nH]1	inactive
O=C(NCc1cccnc1)c1cc(C2CCCN(C(=O)CCCc3ccccc3)C2)on1 (stereo not drawn)	inactive
CCC(=O)Nc1ccc2nc(SCC(=O)N3CCc4ccccc43)sc2c1	inactive
CCCNC(=O)C1(C)CCN1C(=O)C1(c2ccccc2)CC1 (stereo not drawn)	inactive
O=C(O)c1cc(S(=O)(=O)N(Cc2ccccc2)c2cccc(C(F)(F)F)c2)ccc1Cl	inactive
Cc1cccc(C(=O)NC(=S)N2CCN(c3ccc([N+](=O)[O-])cc3)CC2)c1	inactive
Cc1cc2oc(=O)cc(CN(C)Cc3ccccc3)c2cc1Cl	inactive
CC1(C(=O)Nc2cccc3c2CCCC3)CCN1C(=O)CCc1ccc(Cl)cc1Cl (stereo not drawn)	inactive
CCCCN1CC(N2CCN(Cc3cccc(C)c3)CC2)CS1(=O)=O (stereo not drawn)	inactive
O=S(=O)(NCCc1ccc(Cl)cc1)c1cccs1	inactive
